From PubChem
A selection: hits, their analogues and other compounds. The true share with any hit is near 3.8%.
pPAFAH FP inh = pPAFAH enzyme inhibitors, primary screen, biochemical, fluorescence polarization, human. Platelet-activating factor acetylhydrolase (Homo sapiens), Q13093. inhibition, % at 3.39 µM. 1.5% of 330,000 active. recombinant pPAFAH, FP-rhodamine probe fluorescence polarization;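 active = inhibition above the mean inhibition across the screen plus 3 SD, cut at about 25% in these data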;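 also: inhibitors block binding of the rhodamine activity-based probe so polarization drops; 0% = enzyme with DMSO and 100% = wells lacking pPAFAH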
Target sequence (Q13093 whole entry, looked up): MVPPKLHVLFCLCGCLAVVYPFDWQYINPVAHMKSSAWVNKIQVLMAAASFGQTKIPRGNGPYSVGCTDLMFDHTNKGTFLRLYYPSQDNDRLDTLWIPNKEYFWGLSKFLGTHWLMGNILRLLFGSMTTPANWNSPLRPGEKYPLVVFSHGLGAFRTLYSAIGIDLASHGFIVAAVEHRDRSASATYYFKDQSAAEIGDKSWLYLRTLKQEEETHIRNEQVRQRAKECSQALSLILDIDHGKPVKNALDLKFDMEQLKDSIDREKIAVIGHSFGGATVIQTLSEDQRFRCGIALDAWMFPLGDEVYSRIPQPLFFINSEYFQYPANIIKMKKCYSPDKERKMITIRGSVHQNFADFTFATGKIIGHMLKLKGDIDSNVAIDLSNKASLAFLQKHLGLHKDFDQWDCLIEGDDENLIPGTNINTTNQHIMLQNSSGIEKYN
PAFAH2 FP inh = PAFAH2 enzyme inhibitors, primary screen, biochemical, fluorescence polarization, human | recombinant PAFAH2, FP-rhodamine activity probe | inhibition, % at 3.39 µM | 0.99% of 340,000 active | AID 492956, 2010;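 active = inhibition above the mean over all tested compounds plus 3 SD, cut at about 30% in these data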;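 also: inhibitors block probe labeling of enzyme so polarization drops; 0% = enzyme with DMSO and 100% = wells lacking PAFAH2 protein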
PAFAH1B3 inh = PAFAH1B3 enzyme inhibitors, primary screen, biochemical, fluorescence polarization, human; Platelet-activating factor acetylhydrolase IB subunit alpha1 (Homo sapiens), Q15102; inhibition, % at 3.39 µM; recombinant PAFAH1B3, FP-rhodamine probe; 0.28% of 340,000 active;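 active = inhibition above the screen-wide average of all tested compounds plus 3 SD, cut at about 25% in these data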;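 also: 0% = enzyme with DMSO only and 100% = wells lacking PAFAH1B3 protein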
Target sequence (Q15102 whole entry, looked up): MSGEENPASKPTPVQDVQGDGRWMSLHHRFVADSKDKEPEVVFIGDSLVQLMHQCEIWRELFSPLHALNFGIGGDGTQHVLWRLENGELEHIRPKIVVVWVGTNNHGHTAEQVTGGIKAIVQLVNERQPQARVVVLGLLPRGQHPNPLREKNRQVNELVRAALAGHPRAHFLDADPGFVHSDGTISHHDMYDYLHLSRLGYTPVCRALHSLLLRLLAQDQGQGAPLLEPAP
PAFAH1B2 FP inh = PAFAH1B2 enzyme inhibitors, primary screen, biochemical, fluorescence polarization, human; AID 492953, 2010; inhibition, % at 3.39 µM; Platelet-activating factor acetylhydrolase IB subunit alpha2 (Homo sapiens), P68402; recombinant PAFAH1B2, FP-rhodamine activity probe; 1.2% of 340,000 active;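 active = inhibition above the mean of all tested compounds plus 3 SD, cut at about 24% in these data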;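 also: 0% = enzyme with DMSO and 100% = wells lacking PAFAH1B2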
DSG3 Ab inh = inhibitors of pemphigus antibody binding to DSG3, primary screen, biochemical, bead-based, flow cytometry, scFv-GFP; binding (percent of control), % at 10 µM; 0.48% of 310,000 active; Desmoglein-3 (Homo sapiens), P32926; DSG3-coupled beads, scFv-anti-DSG3-GFP binding; hits give low values;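 active = binding more than 3 SD below its plate's average and above zero; inconclusive = below that plate limit but binding exactly zero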;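 also: hits lower antibody fragment binding to DSG3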
M18AAP inhibitor = PfM18AAP inhibitors, malaria aminopeptidase, primary screen, biochemical, QFRET, recombinant enzyme | M18 aspartyl aminopeptidase (Plasmodium falciparum 3D7) | inhibition, % at 7.35 µM | H-Glu-NHMec fluorogenic cleavage | 1.2% of 290,000 active;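 active = inhibition above the campaign mean inhibition over all tested compounds plus 3 SD, cut at about 28% in these data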;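 also: 0% = plate median of test compound wells and 100% = 2 mM ZnCl2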
PAFAH2 FP conf = PAFAH2 enzyme inhibitors, confirmation, biochemical, fluorescence polarization, human. 65% of 2,300 active. shares compounds with PAFAH2 FP inh. AID 493030, 2011. recombinant PAFAH2, FP-rhodamine activity probe. inhibition, % at 3.39 µM;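 active = mean inhibition over three repeats above a set limit taken from the earlier primary screen, cut at about 30% in these data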;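 also: inhibitor blocks binding of rhodamine activity probe so polarization falls; 0% = enzyme with DMSO and 100% = wells lacking PAFAH2 protein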
* hit, by the source's call.

What do the screens show for `O=C(c1ccc2oc(Cc3ccc(Cl)cc3)nc2c1)N1CC[C@H](O)C1`?
pPAFAH FP inh: 6.1; PAFAH2 FP inh: 71.0*; PAFAH1B3 inh: 3.7; PAFAH1B2 FP inh: 6.7; DSG3 Ab inh: 91.2; M18AAP inhibitor: -6.8; PAFAH2 FP conf: 62.6*

How did Cc1c(CNCCc2ccccc2Cl)c(C(=O)O)c(C)n1-c1ccccc1 do in these assays?
pPAFAH FP inh: 2.9; PAFAH2 FP inh: 5.4; PAFAH1B3 inh: 6.8; PAFAH1B2 FP inh: 6.5; DSG3 Ab inh: 98.7; M18AAP inhibitor: 0.1

How did NS(=O)(=O)c1ccc(NC(=O)CSc2nc3c(c(=O)[nH]2)CCCC3)cc1 do in these assays?
pPAFAH FP inh: 2.8; PAFAH2 FP inh: 5.5; PAFAH1B3 inh: -3.1; PAFAH1B2 FP inh: 6.6; M18AAP inhibitor: 1.3

Results for COc1ccc(/C=C/C(=O)OCC(=O)NCCCc2ccccc2)cc1OC ?
pPAFAH FP inh: 11.1; PAFAH2 FP inh: 52.0*; PAFAH1B3 inh: 3.7; PAFAH1B2 FP inh: 0.6; DSG3 Ab inh: inconclusive; PAFAH2 FP conf: 40.0*

Results for O=C(Cc1ccc(Cl)c(Cl)c1)Nc1ccc(S(=O)(=O)Nc2ncccn2)cc1 ?
pPAFAH FP inh: 7.3; PAFAH2 FP inh: -0.6; PAFAH1B3 inh: -0.6; PAFAH1B2 FP inh: 5.5; DSG3 Ab inh: 103.2; M18AAP inhibitor: -5.8

Results for O=C(COC(=O)c1cccs1)NCCc1ccc(F)cc1 ?
PAFAH2 FP inh: 55.3*; PAFAH1B3 inh: -0.8; PAFAH1B2 FP inh: 0.7; DSG3 Ab inh: 100.8; PAFAH2 FP conf: 49.0*

How did CC(C)(C)C(=O)OC/C(N)=N/OC(=O)c1ccc(Cl)cc1 do in these assays?
pPAFAH FP inh: 9.6; PAFAH2 FP inh: 85.2*; PAFAH1B3 inh: 2.8; PAFAH1B2 FP inh: 11.5; DSG3 Ab inh: 99.6; M18AAP inhibitor: -1.5; PAFAH2 FP conf: 64.6*

Results for O=C(CSc1nnc2ccccn12)Nc1ccccc1[N+](=O)[O-] ?
DSG3 Ab inh: 100.8

Results for CCN(CC)c1ccc(C(=O)OCC(=O)Nc2cc(C)on2)cc1 ?
pPAFAH FP inh: 16.0; PAFAH2 FP inh: 90.0*; PAFAH1B3 inh: 6.3; PAFAH1B2 FP inh: 0.2; DSG3 Ab inh: 98.8; PAFAH2 FP conf: 66.0*

What do the screens show for `Cc1cc([N+](=O)[O-])ccc1NC(=O)CSc1nnc(C)n1C`?
pPAFAH FP inh: -1.1; PAFAH2 FP inh: -2.0; PAFAH1B3 inh: 0.7; PAFAH1B2 FP inh: 3.5; DSG3 Ab inh: 104.9; M18AAP inhibitor: -2.0

What do the screens show for `COc1ccc(/C=C/C(=O)OCC(=O)NCCC2=CCCCC2)cc1`?
pPAFAH FP inh: 9.8; PAFAH2 FP inh: 64.7*; PAFAH1B3 inh: 11.4; PAFAH1B2 FP inh: 3.5; DSG3 Ab inh: 100.5; M18AAP inhibitor: 6.1; PAFAH2 FP conf: 53.2*

Results for O=c1oc(/C=C/c2ccco2)nc2sc3c(c12)CCC3 ?
pPAFAH FP inh: 7.4; PAFAH2 FP inh: 55.1*; PAFAH1B3 inh: -2.7; PAFAH1B2 FP inh: -0.1; DSG3 Ab inh: 108.7; M18AAP inhibitor: -11.3; PAFAH2 FP conf: 26.3

What do the screens show for `O=C(c1cc(-c2ccc(Cl)cc2Cl)on1)N1CCN(C(=O)c2ccco2)CC1`?
pPAFAH FP inh: 9.4; PAFAH2 FP inh: 65.5*; PAFAH1B3 inh: -3.6; PAFAH1B2 FP inh: 1.0; DSG3 Ab inh: 106.0; M18AAP inhibitor: 1.3; PAFAH2 FP conf: 41.1*

What do the screens show for `CCOc1ccc(C(=O)NCCC2=CCCCC2)cc1OCC`?
pPAFAH FP inh: -1.5; PAFAH2 FP inh: 0.6; PAFAH1B3 inh: 9.4; PAFAH1B2 FP inh: 8.8; DSG3 Ab inh: 104.0; M18AAP inhibitor: 0.5

Results for COc1ccc(C(=O)OCC(=O)Nc2ccc(N3CCOCC3)cc2)cc1 ?
pPAFAH FP inh: 8.1; PAFAH2 FP inh: 17.3; PAFAH1B3 inh: 0.5; PAFAH1B2 FP inh: -1.3

Results for COc1ccc(/C=C/C(=O)OCC(=O)NC2CCCC2)cc1 ?
pPAFAH FP inh: 8.0; PAFAH2 FP inh: 83.5*; PAFAH1B3 inh: -1.1; PAFAH1B2 FP inh: -3.2; DSG3 Ab inh: 90.0; PAFAH2 FP conf: 85.9*

How did CN(c1ccccc1)S(=O)(=O)c1cccc(NC(=O)CCNC(=O)c2ccco2)c1 do in these assays?
DSG3 Ab inh: 117.8

What do the screens show for `CCN(c1ccc(NC(=O)COC(=O)c2cccs2)cc1)C(C)C`?
pPAFAH FP inh: 10.7; PAFAH2 FP inh: 30.1*; PAFAH1B3 inh: 5.4; PAFAH1B2 FP inh: -5.6; DSG3 Ab inh: 94.4; M18AAP inhibitor: 9.8; PAFAH2 FP conf: 19.1

What do the screens show for `O=C(COC(=O)c1ccc2c(c1)OCCO2)NCCc1ccc(F)cc1`?
pPAFAH FP inh: 10.0; PAFAH2 FP inh: 67.9*; PAFAH1B3 inh: -1.8; PAFAH1B2 FP inh: 1.3; PAFAH2 FP conf: 53.9*

Results for COc1ccc(-c2noc(N3CCCC(C(=O)Nc4cc(F)ccc4F)C3)n2)cc1 (configuration not stated) ?
pPAFAH FP inh: 4.8; PAFAH2 FP inh: 2.5; PAFAH1B3 inh: 2.5; PAFAH1B2 FP inh: 0.2; DSG3 Ab inh: 107.1; M18AAP inhibitor: -7.3

How did CCn1c(SCc2c(Cl)cccc2Cl)nnc1-c1nn(-c2ccccc2)ccc1=O do in these assays?
pPAFAH FP inh: 5.1; PAFAH2 FP inh: 48.9*; PAFAH1B3 inh: 9.4; PAFAH1B2 FP inh: 0.1; DSG3 Ab inh: 151.2; M18AAP inhibitor: 1.4; PAFAH2 FP conf: 25.7

What do the screens show for `O=S1(=O)CCN(C2CCCCCCC2)CC1`?
DSG3 Ab inh: 96.7

Results for O=C(COc1ccc2c(c1)OCO2)Nc1ccccc1F ?
pPAFAH FP inh: 7.8; PAFAH2 FP inh: 4.1; PAFAH1B3 inh: 8.0; PAFAH1B2 FP inh: 1.7; DSG3 Ab inh: 101.9; M18AAP inhibitor: -6.4

How did O=C(COC(=O)/C=C/c1ccccc1)Nc1ccccc1Br do in these assays?
pPAFAH FP inh: 9.4; PAFAH2 FP inh: 64.4*; PAFAH1B3 inh: -3.3; PAFAH1B2 FP inh: 2.9; DSG3 Ab inh: 118.3; M18AAP inhibitor: -11.4; PAFAH2 FP conf: 53.9*
